Measurements reported in PubChem BioAssay (NCI).
About 83,000 compounds went through this panel and 20% of them were active in at least one assay; those are over-represented in the sample as a whole.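 Single-dose data. Exposure time 48 hours. Values below 10 considered active.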 A number with no mark means an inactive call. Active and inactive are the calls of the source.

Assays:
Assay in all cases: NCI-60 one-dose screen, 48 h (100 = growth as untreated, 0 = no growth, -100 = all killed)
Details in all cases: 10 µM
K-562 leukemia = system: K-562 leukemia
MALME-3M melanoma = system: MALME-3M melanoma
MDA-MB-231 breast = system: MDA-MB-231 breast
RXF 393 renal = system: RXF 393 renal
SF-268 CNS = system: SF-268 CNS
SF-295 CNS = system: SF-295 CNS
SF-539 CNS = system: SF-539 CNS
M14 melanoma = system: M14 melanoma
HCT-15 colon = system: HCT-15 colon
UACC-257 melanoma = system: UACC-257 melanoma

Compound	growth (K-562 leukemia)	growth (MALME-3M melanoma)	growth (MDA-MB-231 breast)	growth (RXF 393 renal)	growth (SF-268 CNS)	growth (SF-295 CNS)	growth (SF-539 CNS)	growth (M14 melanoma)	growth (HCT-15 colon)	growth (UACC-257 melanoma)
Clc1ccc2c(NCCCNc3nccc(Nc4ccc(Br)cc4)n3)ccnc2c1	-68.8% (active)	-83.8% (active)	-90% (active)	-92.7% (active)	-84.3% (active)	-84.9% (active)	-93.1% (active)	-83.6% (active)	-65.8% (active)	–
COc1ccc(-c2cc(/C=C3\C(=O)Nc4ccc(OC)cc43)[nH]n2)cc1	15.6%	35.1%	59.2%	48%	42%	1.93% (active)	24.8%	35.7%	22.8%	68.8%
C/C(=N\Nc1nc2ccccc2s1)c1ccncn1	0.401% (active)	43.2%	31.3%	9.64% (active)	45.5%	39.3%	40.8%	34.9%	18.6%	55.6%
COc1ccc(S(=O)(=O)Nc2c(/C=C\c3cc(OC)c(OC)c(OC)c3)ccc(OC)c2O)cc1	12.3%	61.5%	5.46% (active)	33.5%	13.3%	3.31% (active)	-28.9% (active)	2.65% (active)	7.33% (active)	32.4%
Nc1c(C(=O)Nc2cccc(F)c2)sc2nc3c(cc12)C(=O)CCC3	20.1%	32.4%	40.8%	-14.3% (active)	73.5%	7.23% (active)	-17.4% (active)	15.3%	25.8%	57.3%
Cc1ccc(C(=O)N2C/C(=C/c3ccc(F)cc3)C(=O)/C(=C/c3ccc(F)cc3)C2)cc1	44.2%	98.5%	83.4%	90.4%	85.2%	92.5%	93.2%	84.8%	95.1%	94.4%
CN(C)C=Nc1cc(Cl)ccc1Cl	110%	118%	103%	112%	112%	97%	111%	107%	103%	90.2%
COc1cc(OC)cc(-c2cncn2-c2ccc(-c3nc4cc(OC)cc(OC)c4s3)cc2)c1	19.2%	48%	66.5%	58.1%	68.5%	-22% (active)	62.6%	38.8%	48.4%	82.4%
COc1ccc(OC)c(/C=C/c2nc(SC)n(-c3ccc(Cl)cc3)n2)c1	30.7%	44.8%	91.7%	59.7%	91.7%	46.8%	88.5%	60%	58.9%	87.3%
COc1ccc(-c2cc(/C=C/C(=O)c3cc(OC)c(OC)c(OC)c3)[nH]n2)cc1OC	5.1% (active)	-17.5% (active)	-25.3% (active)	-16.9% (active)	-45.7% (active)	29.1%	-51.4% (active)	53.2%	-15.5% (active)	69.6%
Cc1cccc(NC2=C(C#N)C(=O)NC3(CCCC3)S2)c1	95.3%	104%	110%	102%	103%	108%	91.5%	105%	95.8%	-4.62% (active)
CCN(CC)CCNc1ccc(CO)c2oc3cc(Cl)ccc3c(=O)c12	81.8%	112%	83.7%	73.3%	–	97.9%	88.8%	60.3%	81%	-0.905% (active)
Cc1cc(N(CCCNc2ccnc3cc(Cl)ccc23)Cc2ccc3c(c2)OCO3)nc(N2CCOCC2)n1	-6.17% (active)	-71.4% (active)	14.4%	-48% (active)	36.6%	-9.78% (active)	-72.9% (active)	-71.1% (active)	4.7% (active)	–
Cc1cc(Nc2ccc(Cl)cc2)nc(NCCCNc2ccnc3cc(Cl)ccc23)n1	-53.8% (active)	-82.2% (active)	-88.2% (active)	-91.9% (active)	-66.5% (active)	-68.2% (active)	-100% (active)	-87.5% (active)	-54.3% (active)	–
O=C(Nc1cccc(Br)c1)c1cc(=O)[nH]c2ccccc12	55.8%	101%	93.6%	77.4%	94.8%	112%	92%	104%	92.4%	–
COc1cc(-c2nnc(-c3c(-c4ccc(F)cc4)nc4ccccn34)o2)cc(OC)c1OC	98.8%	105%	64.6%	66.9%	–	74.6%	26.4%	104%	90.6%	92.1%
Cc1ccc(Nc2cc(C)nc(NCCCNc3ccnc4cc(Cl)ccc34)n2)cc1	-55% (active)	-80.5% (active)	-92.4% (active)	-92.1% (active)	-85% (active)	-85.6% (active)	-96.9% (active)	-86% (active)	-71.7% (active)	–
CCCN(CCC)CCC(O)c1cc2c(c3ccccc13)CCCC2 (stereo not given)	82.5%	95%	79.1%	–	83.3%	85.4%	85.4%	91.9%	81.4%	95.8%
Cc1cc(N(CCCNc2ccnc3cc(Cl)ccc23)Cc2cccs2)nc(Cl)n1	0.837% (active)	37.9%	46.6%	46.2%	61.9%	36%	56.3%	22.9%	24.3%	–
O=C(Nc1nc2ccc(F)cc2s1)c1cc(-c2ccc(F)cc2)n2nc(-c3ccccc3)cc2n1	99.9%	-1.39% (active)	83.5%	104%	–	94.8%	93.6%	81%	90.8%	59.2%
